# Results as given in the supplement of paper PMC8728848.
# This excerpt belongs to a sample that is enriched for the strongest signals.
# B1: Eap (Staphylococcus aureus), A0A7L5PYT7 (protein)
# chain: MKFKSLITTTLALGVLASTGANFNNNEAAAAAKPLDKSSSSLHHGYSKVHVPYAITVNGTSQNILSSLTFNKNQNISYKDLEDRVKSVLKSDRGISDIDLRLSKQAKYTVYFKNGTKKVIDLKAGIYTADLINTSEIKAININVDTKKQVEDKKKDKANYQVPYTITVNGTSQNILSNLTFNKNQNISYKDLEDKVKSVLESNRGITDVDLRLSKQAKYTVNFKNGTKKVIDLKSGIYTANLINSSDIKSININVDTKKHIENKAKRNYQVPYSINLNGTSTNILSNLSFSNKPWTNYKNLTSQIKSVLKHDRGISEQDLKYAKKAYYTVYFKNGGKRILQLNSKNYTANLVHAKDVKRIEITVKTGTKAKADRYVPYTIAVNGTSTPILSDLKFTGDPRVGYKDISKKVKSVLKHDRGIGERELKYAKKATYTVHFKNGTKKVININSNISQLNLLYVQDIKKIDIDVKTGTKAKADSYVPYTIAVNGTSTPILSKLKISNKQLISYKYLNDKVKSVLKSERGISDLDLKFAKQAKYTVYFKNGKKQVVNLKSDIFTPNLFSAKDIKKIDIDVKQYTKSKKNK
# Key:
# Experiment in all cases: glycan array binding signal (z-score within array); higher = stronger binding
# Details in all cases: glycan notation: IUPAC condensed, linker removed
# [1] = molecular target: Fuc(a1-2)Gal(b1-3)GalNAc(b1-3)Gal(a1-4)Gal(b1-4)Glc
# Procedure, shortened: (§1)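 From the Consortium for Functional Glycomics database, 3228 arrays were curated, keeping only those whose protein sequence was available. Binding is given as a within-array Z-score averaged across arrays sharing a protein sequence and across linkers. Negative Z-scores can be read as non-binding.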
# [2] = molecular target: Fuc(a1-2)Gal(b1-3)[Fuc(a1-4)]GlcNAc
# Procedure, shortened: as §1
# [3] = molecular target: Fuc(a1-2)[Gal(a1-3)]Gal(b1-3)GlcNAc(b1-2)Man(a1-3)[Fuc(a1-2)[Gal(a1-3)]Gal(b1-3)GlcNAc(b1-2)Man(a1-6)]Man(b1-4)GlcNAc(b1-4)GlcNAc
# Procedure, shortened: as §1
# [4] = molecular target: Fuc(a1-2)[GalNAc(a1-3)]Gal
# Procedure, shortened: as §1
# [5] = molecular target: Fuc(a1-2)[GalNAc(a1-3)]Gal(b1-4)GlcNAc(b1-3)Gal(b1-4)GlcNAc(b1-3)Gal(b1-4)GlcNAc
# Procedure, shortened: as §1
# [6] = molecular target: Fuc(a1-3)[Gal(b1-4)]GlcNAc(b1-4)Gal(b1-4)[Fuc(a1-3)]GlcNAc(b1-4)Gal(b1-4)[Fuc(a1-3)]GlcNAc
# Procedure, shortened: as §1
# [7] = molecular target: Fuc(a1-3)[Gal(b1-4)]GlcNAc6S
# Procedure, shortened: as §1
# [8] = molecular target: Fuc(a1-3)[Gal3S(b1-4)]GlcNAc6S
# Procedure, shortened: as §1
# [9] = molecular target: Fuc(a1-3)[Neu5Ac(a2-3)]Gal(b1-4)GlcNAc(b1-3)GalNAc
# Procedure, shortened: as §1
# [10] = molecular target: Gal(a1-3)Gal(b1-4)[Fuc(a1-3)]GlcNAc
# Procedure, shortened: as §1
# [11] = molecular target: Gal(a1-3)Gal(b1-4)[Fuc(a1-3)]GlcNAc(b1-2)Man(a1-3)[Gal(a1-3)Gal(b1-4)[Fuc(a1-3)]GlcNAc(b1-2)Man(a1-6)]Man(b1-4)GlcNAc(b1-4)GlcNAc
# Procedure, shortened: as §1
# [12] = molecular target: Gal(a1-4)Gal(b1-4)GlcNAc(b1-3)Gal(b1-4)Glc
# Procedure, shortened: as §1
# [13] = molecular target: Gal(b1-3)GalNAc
# Procedure, shortened: as §1
# [14] = molecular target: Gal(b1-3)GalNAc(b1-4)Gal(b1-4)Glc
# Procedure, shortened: as §1
# [15] = molecular target: Gal(b1-4)GlcNAc(b1-2)Man(a1-6)Man(b1-4)GlcNAc(b1-4)GlcNAc
# Procedure, shortened: as §1
# [16] = molecular target: Gal(b1-4)GlcNAc(b1-3)Gal(b1-4)GlcNAc(b1-3)Gal(b1-4)GlcNAc
# Procedure, shortened: as §1
# [17] = molecular target: Gal3S(b1-4)GlcNAc
# Procedure, shortened: as §1
# [18] = molecular target: Gal3S4S(b1-4)GlcNAc
# Procedure, shortened: as §1
# [19] = molecular target: GlcA(b1-6)Gal
# Procedure, shortened: as §1
# [20] = molecular target: GlcNAc(a1-4)Gal(b1-4)GlcNAc(b1-3)Gal(b1-4)Glc
# Procedure, shortened: as §1
# [21] = molecular target: GlcNAc(a1-4)Gal(b1-4)GlcNAc(b1-3)Gal(b1-4)GlcNAc
# Procedure, shortened: as §1
# [22] = molecular target: GlcNAc(a1-4)Gal(b1-4)GlcNAc(b1-3)Gal(b1-4)[Fuc(a1-3)]GlcNAc(b1-3)Gal(b1-4)[Fuc(a1-3)]GlcNAc
# Procedure, shortened: as §1
# [23] = molecular target: GlcNAc(b1-4)GlcNAc(b1-4)GlcNAc(b1-4)GlcNAc(b1-4)GlcNAc(b1-4)GlcNAc
# Procedure, shortened: as §1
# [24] = molecular target: Man(a1-2)Man(a1-3)[Man(a1-6)]Man(a1-6)[Man(a1-2)Man(a1-3)]Man(b1-4)GlcNAc(b1-4)GlcNAc
# Procedure, shortened: as §1
# [25] = molecular target: Neu5Ac(a2-3)Gal(b1-4)[Fuc(a1-3)]GlcNAc
# Procedure, shortened: as §1
# [26] = molecular target: Neu5Ac(a2-3)Gal(b1-4)[Fuc(a1-3)]GlcNAc(b1-6)[Gal(b1-3)]GalNAc
# Procedure, shortened: as §1
# [27] = molecular target: Neu5Ac(a2-3)Gal(b1-4)[Fuc(a1-3)]GlcNAc(b1-6)[Neu5Ac(a2-3)Gal(b1-3)]GalNAc
# Procedure, shortened: as §1
# [28] = molecular target: Neu5Ac(a2-3)GalNAc
# Procedure, shortened: as §1
# [29] = molecular target: Neu5Ac(a2-6)Gal(b1-4)GlcNAc6S
# Procedure, shortened: as §1
# [30] = molecular target: Neu5Ac(b2-6)Gal(b1-4)GlcNAc
# Procedure, shortened: as §1
binder,measurement,setting,value
B1,glycan array binding signal (z-score),[1],0.012
same,glycan array binding signal (z-score),[2],-0.514
same,glycan array binding signal (z-score),[3],-0.498
same,glycan array binding signal (z-score),[4],-0.319
same,glycan array binding signal (z-score),[5],3.63
same,glycan array binding signal (z-score),[6],-0.587
same,glycan array binding signal (z-score),[7],1.35
same,glycan array binding signal (z-score),[8],4.89
same,glycan array binding signal (z-score),[9],3.33
same,glycan array binding signal (z-score),[10],-0.392
same,glycan array binding signal (z-score),[11],-0.414
same,glycan array binding signal (z-score),[12],-0.4
same,glycan array binding signal (z-score),[13],-0.063
same,glycan array binding signal (z-score),[14],-0.183
same,glycan array binding signal (z-score),[15],-0.437
same,glycan array binding signal (z-score),[16],-0.513
same,glycan array binding signal (z-score),[17],-0.007
same,glycan array binding signal (z-score),[18],1.97
same,glycan array binding signal (z-score),[19],-0.24
same,glycan array binding signal (z-score),[20],4.14
same,glycan array binding signal (z-score),[21],4.58
same,glycan array binding signal (z-score),[22],8.99
same,glycan array binding signal (z-score),[23],-0.455
same,glycan array binding signal (z-score),[24],-0.331
same,glycan array binding signal (z-score),[25],-0.563
same,glycan array binding signal (z-score),[26],-0.08
same,glycan array binding signal (z-score),[27],-0.297
same,glycan array binding signal (z-score),[28],-0.425
same,glycan array binding signal (z-score),[29],-0.392
same,glycan array binding signal (z-score),[30],-0.365
